Measurements published in PubChem BioAssay AID1159580 (chemical genetic matrix, 2015).
“And” between values parts separate entries of the source, which are not always exact repeats. Identical values can stand only once. The whole screen tested about 5,500 compounds, of which about 2,000 (36%) were called active. Inconclusive results (about 18%) are left out. Cut-off read from the data, not from the text of the source: active = normalized growth mostly below about 0.91 (no sharp cut-off); inconclusive = no clear call, values can overlap the other calls; inactive = mostly above about 0.92. Some of the results follow.

Experiment: chemical genetic growth profiling, strain panel (AID 1159580);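 note: tested at 20 µM; growth read once vehicle control cultures reached saturation at 30 °C; 1 = growth at the plate median or of vehicle wells; lower values mean less growth of the strain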
Conditions: S. cerevisiae deletion strains, growth OD

Measured: normalized growth

O=C(O)CCCCC1SCC2NC(=O)NC21 (stereo not drawn)
inactive: locus YAL013W, strain DEP1, hits give low values 1.02 | locus YAL021C, strain ccr4, hits give low values 0.999 | locus YAL026C, strain drs2, hits give low values 0.994 | locus YAL030W, strain snc1, hits give low values 0.995 | locus YBL061C, strain skt5, hits give low values 0.989 | locus YBR009C, strain hhf1, hits give low values 0.997 | locus YBR021W, strain FUR4, hits give low values 0.977 | locus YBR023C, strain chs3, hits give low values 0.979 | locus YBR171W, strain sec66, hits give low values 0.996 | locus YBR229C, strain ROT2, hits give low values 1 | locus YBR231C, strain swc5, hits give low values 0.998 | locus YBR279W, strain paf1, hits give low values 0.997 | locus YCL011C, strain gbp2, hits give low values 0.995 | locus YCL016C, strain dcc1, hits give low values 0.995 | locus YCL029C, strain bik1, hits give low values 0.998 | locus YCL061C, strain MRC1, hits give low values 1 | locus YCL069W, strain vba3, hits give low values 0.97 | locus YCR088W, strain abp1, hits give low values 0.981 | locus YDL005C, strain med2, hits give low values 0.98 | locus YDL035C, strain GPR1, hits give low values 0.996 | locus YDL040C, strain nat1, hits give low values 1 | locus YDL074C, strain BRE1, hits give low values 1.01 | locus YDL101C, strain DUN1, hits give low values 0.989 | locus YDL134C, strain PPH21, hits give low values 1 | locus YDL185W, strain tfp1, hits give low values 0.997 | locus YDL192W, strain arf1, hits give low values 1.01 | locus YDR001C, strain nth1, hits give low values 0.985 | locus YDR069C, strain doa4, hits give low values 0.973 | locus YDR101C, strain arx1, hits give low values 0.98 | locus YDR137W, strain rgp1, hits give low values 0.983 | locus YDR150W, strain NUM1, hits give low values 1.02 | locus YDR159W, strain sac3, hits give low values 1.02 | locus YDR162C, strain NBP2, hits give low values 1.01 | locus YDR195W, strain ref2 1.01 | locus YDR297W, strain sur2, hits give low values 0.996 | locus YDR318W, strain mcm21, hits give low values 1 | locus YDR334W, strain swr1, hits give low values 0.984 | locus YDR335W, strain msn5, hits give low values 0.986 | locus YDR388W, hits give low values 1 | locus YDR392W, strain spt3, hits give low values 0.996 | locus YDR502C, strain sam2, hits give low values 0.994 | locus YEL003W, strain gim4, hits give low values 0.984 | locus YEL037C, strain rad23, hits give low values 0.992 | locus YEL061C, strain CIN8 (second series), hits give low values 1 | locus YEL061C, strain CIN8, hits give low values 1.02 | locus YER015W, strain faa2, hits give low values 0.979 | locus YER016W, strain bim1, hits give low values 0.988 | locus YER110C, hits give low values 1 | locus YER111C, strain swi4, hits give low values 1 | locus YER155C, strain BEM2 (second series), hits give low values 0.985 | locus YER155C, strain BEM2, hits give low values 0.999 | locus YER167W, strain BCK2, hits give low values 1 | locus YFR010W, strain ubp6, hits give low values 0.995 | locus YGL078C, strain dbp3, hits give low values 0.99 | locus YGL086W, strain mad1, hits give low values 0.993 | locus YGL167C, strain pmr1, hits give low values 0.99 | locus YGL173C, strain kem1, hits give low values 0.985 | locus YGL227W, strain vid30, hits give low values 1 | locus YGL240W, strain doc1, hits give low values 0.985 | locus YGL248W, strain PDE1, hits give low values 1 | locus YGL253W, strain hxk2, hits give low values 0.985 | locus YGR078C, strain PAC10, hits give low values 1.05 | locus YGR135W, strain pre9, hits give low values 0.999 | locus YGR252W, strain gcn5, hits give low values 0.944 | locus YHR013C, strain ard1, hits give low values 0.988 | locus YHR027C, strain rpn1, hits give low values 0.989 | locus YHR030C, strain SLT2, hits give low values 1.02 and 1.01 | locus YHR079C, strain IRE1 (second series), hits give low values 1.02 | locus YHR079C, strain IRE1, hits give low values 1.01 | locus YHR094C, strain hxt1, hits give low values 1 | locus YHR129C, strain ARP1, hits give low values 1.01 | locus YHR142W, strain chs7, hits give low values 0.982 | locus YHR200W, strain rpn10, hits give low values 0.996 | locus YIL066C, strain RNR3, hits give low values 1.01 | locus YIL073C, strain SPO22, hits give low values 1.02 | locus YIL125W, strain kgd1, hits give low values 0.987 | locus YIR030C, strain dcg1, hits give low values 1.01 | locus YJL092W, strain hpr5, hits give low values 0.986 | locus YJL095W, strain BCK1 (second series), hits give low values 0.998 | locus YJL095W, strain BCK1, hits give low values 1.02 and 1 | locus YJL115W, strain asf1, hits give low values 0.996 | locus YJL129C, strain trk1, hits give low values 0.954 | locus YJL134W, strain LCB3, hits give low values 1.01 | locus YJL154C, strain vps35, hits give low values 0.994 | locus YJL164C, strain tpk1, hits give low values 1 | locus YJL166W, strain qcr8, hits give low values 0.965 | locus YJL168C, strain set2, hits give low values 0.993 | locus YJL187C, strain SWE1 (second series), hits give low values 1
